Consider 15 compounds from PubChem BioAssay (NCI).

What all share (test): NCI-60 one-dose screen, 48 h (100 = growth as untreated, 0 = no growth, -100 = all killed)
Holding throughout (settings): 10 µM unless noted

The test system of experiment [1] is SR leukemia.
Experiment [2] has as its system OVCAR-8 ovarian.
In experiment [3] the test system is OVCAR-5 ovarian.
Experiment [4] has as its system OVCAR-4 ovarian.
For experiment [5], the system named is SK-OV-3 ovarian.
Experiment [6] concerns IGROV1 ovarian.
In experiment [7] the test system is OVCAR-3 ovarian.
In experiment [8] the test system is HS 578T breast.
Experiment [9] deals with NCI/ADR-RES ovarian.
Experiment [10] deals with RPMI-8226 leukemia.

The panel holds about 83,000 compounds, 20% with a hit somewhere; the sample as a whole holds those more often.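 Cells were grown in 96-well plates and exposed to the test compound at a single concentration for 48 hours; results are reported as percent growth, with values below 10 considered active.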 Unmarked numbers belong to inactive results. Activity calls are given as the source filed them.

In the case of `COc1cc(OC)cc(C2C3=C(COC3=O)Nc3cc(OC)ccc32)c1` (configuration not stated), the growth in [1] is 8.35% (active); in [2] it was 8.63% (active); in experiment [3] it was 39.5%; in experiment [4] it was 49.4%; in experiment [5], -3.6% (active); in experiment [6], 42.2%. The growth was -50% (active) in experiment [7], 68.1% in [8] and -18.6% (active) in [9].
Turning to `Cc1ccc(S(=O)(=O)Nc2ccc(Cl)cc2)cc1`, the growth is 101% in experiment [10]; 102% in [2]; 97.3% in experiment [3]; 89.7% in experiment [4]; 112% in experiment [5]; 98.9% in experiment [6]. Besides, the growth in experiment [7] was 115%; in experiment [8], 100%; in experiment [9] it was 91.9%.
With `COc1ccc(-c2nc(N/N=C/c3cccc(O)c3)nc(N3CCOCC3)c2C#N)cc1`, the growth is 32.1% in experiment [10]; 68.8% in [2]; 117% in [3]; 89.3% in experiment [4]; 104% in [5]; 71.2% in [6]. The results for the growth in experiment [7], in experiment [8] and in experiment [9] were 75.8%, 69.3% and 74.8%, respectively.
As for `CC(=O)c1c(-c2ccc(OC(F)(F)F)cc2)nc2ccccn12`, the growth in [1] was 116%; in experiment [10], 101%; in experiment [3], 83.1%; in [4] it was 100%; in experiment [5], 97.6%; in experiment [6] it was 88.8%. Also, the figures for the growth in experiment [8] and in experiment [9] were 102% and 95.9%, respectively.
As to `Fc1ccc(-n2cc(COc3ncnc4sc5c(c34)CCCC5)nn2)cc1Cl`, the growth is 96% in experiment [10]; 96.7% in [2]; 96.6% in [3]; 99.7% in experiment [4]; 103% in experiment [5]; 91.9% in experiment [6]. The growth was 112% in experiment [7] and 104% in experiment [8].
Take `NC(=S)N/N=C(\c1ccc(Cl)cc1)C1CC1`: the growth in [10] is 67.3%; in [2] it was 70.9%; in [3], 95.5%; in experiment [4] it was 68.2%; in experiment [5] it was 92.8%; in [6], 45.7%. Moreover, the growth was 58.2% in experiment [7], 99.6% in experiment [8] and 67.3% in experiment [9].
Consider `COC(=O)N[C@H]1CCc2cc(OC)c(OC)c(OC)c2-c2ccc(SC)c(=O)cc21`, for which the growth in experiment [1] was 3.05% (active); in experiment [2], 9.33% (active); in experiment [3], 9.44% (active); in experiment [4] it was 39.8%; in experiment [5], 24.6%; in [6], 19.9%. For the same compound, the growth in experiment [7] was -20.6% (active); in experiment [8], 2.61% (active); in experiment [9], -22% (active).
Turning to `CCCC/C(=N\N=C(N)N)c1ccc(F)cc1`, the growth in [10] is 36%; in experiment [2], 33.6%; in experiment [3], 50.5%; in experiment [4] it was 39.7%; in experiment [5] it was 13.7%; in experiment [6] it was 45%. In addition, the growth in experiment [7] is -11.4% (active); in experiment [8], 26.1%; in experiment [9] it was 7.48% (active).
For `COc1ccc(Cn2nc(-c3ccccc3)c3c2CCc2cnoc2-3)cc1`, the growth was 36% in [1]; 80.8% in [2]; 102% in [3]; 72.1% in experiment [4]; 83.1% in experiment [5]; 86% in experiment [6]. Further, the growth in experiment [8] was 90.7%; in experiment [9] it was 66.7%.
Turning to `Cn1/c(=N/NC(N)=S)ccc2ccccc21`, the growth in [10] is 78.2%; in experiment [2], 74.6%; in experiment [3], 99%; in experiment [4] it was 93.3%; in experiment [5], 107%; in experiment [6], 44.7%. The growth is 44.1% in experiment [7], 103% in [8] and 77% in [9].
Regarding `COc1cc(C(=O)c2cnc(-c3ccc4cc[nH]c4c3)[nH]2)cc(OC)c1OC`, the growth is 6.26% (active) in experiment [1]; -0.63% (active) in [10]; 32.2% in experiment [3]; 39.3% in [4]; 23.5% in [5]; 26.3% in [6]. The values for the growth in experiment [7], in experiment [8] and in experiment [9] were -34.2% (active), 20.6% and 8.52% (active), respectively.
In the case of `Cc1cc(C)n(Nc2nc3ccccc3[nH]c2=O)c(=O)c1C#N`, the growth was 82.5% in [1]; 97.7% in experiment [2]; 99.7% in [3]; 93.4% in [4]; 96.9% in [5]; 94.8% in [6]. Further, the growth in [7] and in [9] was 101% throughout.
With `O=C(O)C(/C=C/c1ccco1)=N\Nc1nc(-c2ccc(Cl)cc2)cs1`, the growth in experiment [1] was 41.5%; in experiment [2], 36.6%; in experiment [3] it was 98.9%; in experiment [4] it was 43.1%; in experiment [5] it was 70.9%; in experiment [6] it was -10% (active). Also, the growth in experiment [8] was 77.3%; in experiment [9] it was 12.5%.
For `Nc1nnc(C(=O)c2cnc3n(c2=O)CCCCC3)s1`, the growth in experiment [1] is 107%; in experiment [2], 105%; in experiment [3], 104%; in [4] it was 111%; in [6] it was 110%; in experiment [8], 99.7%. In addition, the growth in [9] is 94.7%.
For `BrC(Br)(Br)c1cnc2ccccc2n1`, the growth is 41.8% in experiment [10]; 45.4% in experiment [2]; 60.3% in experiment [3]; 44.1% in [4]; 69.4% in experiment [5]; 51.9% in experiment [6]. For the same compound, the figures for the growth in experiment [7] and in experiment [8] were -27.5% (active) and 66.7%, respectively.
